Inconclusive results are not listed. Unmarked numbers belong to inactive results. Active and inactive are the calls of the source. Calls come from the whole dose curve; as a rule, active = well fitted cell-killing curve with a large enough effect; inconclusive = small, poorly fitted or top-dose-only effect, or effect the other way; inactive = no such curve, though single readings can be large or run the other way.
Potency is the fitted concentration of half-maximal effect.

A short description of the first assay: Quantitative High-Throughput drug screen in 47 multiple myeloma cell lines against the NCATS MIPE library collection: SKMM1_PLB cell viability assay (AID 1919863). Note: nearly all actives have a fitted effect of over 35% in size. Particulars: SKMM1 myeloma viability, CellTiter-Glo ATP, 48 h; viability: stronger effect = lower value. The gist of the method:
(§1)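 Cells were exposed to library compounds for 48 hours, after which ATP was measured by CellTiter-Glo. Signal was taken as median relative luminescence units.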
On the technique in general: In ATP-based viability assays light output follows the ATP content of the culture.
On to `O=c1c(O)c(-c2cc(O)c(O)c(O)c2)oc2cc(O)cc(O)c12`, for which the Potency was 20.9 µM (active).

`O=C1NC(=O)C(c2ccccc2[N+](=O)[O-])=C1Nc1ccc(O)c(Cl)c1`: the viability was 110%.

`N=C(N)c1ccc2cc(OC(=O)c3ccc(N=C(N)N)cc3)ccc2c1`: the Potency is 8.33 µM (active).

Take `CN(C)C(=O)COC(=O)Cc1ccc(OC(=O)c2ccc(N=C(N)N)cc2)cc1`: the viability was 150%.

For the compound `CN(c1nccc(=O)[nH]1)C1CCN(c2nc3ccccc3n2Cc2ccc(F)cc2)CC1`, the viability was 125%.

With `C[C@]12CCC(=O)C=C1CC[C@@H]1[C@H]2[C@@H](O)C[C@@]2(C)[C@H]1CC[C@]2(O)C(=O)CO`, the viability is 138%.

For `Clc1ccc(C(Cn2ccnc2)OCc2ccsc2Cl)c(Cl)c1` (configuration not stated), the Potency is 13.2 µM (active).

In the case of `CCCOc1ccc2nc(NC(=O)OC)[nH]c2c1`, the Potency was 0.0093 µM (active).

Take `CC1=C(C(=O)O)N2C(=O)[C@@H](NC(=O)[C@H](N)C3=CCC=CC3)[C@H]2SC1`: the viability is 126%.

On to `CC(C)Oc1ccc2c(=O)c(-c3ccccc3)coc2c1`, for which the viability is 100%.

On to `CC1(C)CCC(C)(C)c2cc(NC(=O)c3ccc(C(=O)O)cc3)ccc21`, for which the Potency was 14.8 µM (active).

As to `CCOC(=O)C1=C(O)C(=O)N(Cc2ccccc2)C1`, the viability was 107%.

With `COc1cc(C(C)=O)ccc1OCCCN1CCC(c2noc3cc(F)ccc23)CC1`, the viability was 110%.

With `CC(C)[N+]1(C)[C@@H]2CC[C@H]1CC(OC(=O)C(CO)c1ccccc1)C2` (some centres not stated), the viability was 150%.

As for `O=C(NOCC1CC1)c1ccc(F)c(F)c1Nc1ccc(I)cc1Cl`, the Potency is 20.9 µM (active).

Consider `CCCS(=O)c1ccc2nc(NC(=O)OC)[nH]c2c1` (configuration not stated), for which the Potency was 10.5 µM (active).

In the case of `NC(=O)Cc1cccc(C(=O)c2ccccc2)c1N`, the viability was 121%.

In the case of `Cc1cc(=O)c2c(O)c3c(O)cc(=O)c4c3c3c(cc(O)c1c23)C(C)(C)C=4O`, the Potency was 5.26 µM (active).

With `Oc1ccc(OCc2ccccc2)cc1`, the Potency was 7.43 µM (active).

With `CC(=O)O[C@H]1C(=O)[C@@]2(C)C([C@H](OC(=O)c3ccccc3)[C@]3(O)C[C@H](OC(=O)[C@H](O)[C@@H](NC(=O)c4ccccc4)c4ccccc4)C(C)=C1C3(C)C)[C@]1(OC(C)=O)CO[C@@H]1C[C@@H]2O` (some centres not stated), the Potency is 0.0033 µM (active).

On to `O=c1c(O)c(-c2ccc(O)cc2O)oc2cc(O)cc(O)c12`, for which the viability is 122%.

For `CN(C)CCc1c[nH]c2ccc(Cn3cncn3)cc12`, the viability was 127%.

A short description of another assay: Quantitative High-Throughput drug screen in 47 multiple myeloma cell lines against the NCATS MIPE library collection: U266_ATCC cell viability assay (AID 1919864).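 For viability (% of DMSO control): 0% = media-only wells without cells and 100% = DMSO-only wells.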 Note: nearly all actives have a fitted effect of over 35% in size. Particulars: U266 myeloma viability, CellTiter-Glo ATP luminescence, 48 h; series mostly up to 45.8 µM; viability (% of DMSO control): at the top concentration. The gist of the method: as §1
Turning to `c1cnc2cc3c(cc2n1)C1CNCC3C1`, the “viability (% of DMSO control)” value was 139%.

Take `CC1(C)NC(=O)N(c2ccc([N+](=O)[O-])c(C(F)(F)F)c2)C1=O`: the “viability (% of DMSO control)” value was 105%.

As to `O=C1NC(=O)C(c2ccccc2[N+](=O)[O-])=C1Nc1ccc(O)c(Cl)c1`, the “viability (% of DMSO control)” value is 108%.

Regarding `CN(C)C(=O)COC(=O)Cc1ccc(OC(=O)c2ccc(N=C(N)N)cc2)cc1`, the Potency was 26.4 µM (active).

Consider `CCN(CCO)CCCC(C)Nc1ccnc2cc(Cl)ccc12` (configuration not stated), for which the “viability (% of DMSO control)” value was 115%.

Take `COc1cc(OC)c(C(=O)CCCN2CCCC2)c(OC)c1`: the “viability (% of DMSO control)” value was 125%.

For `CN(c1nccc(=O)[nH]1)C1CCN(c2nc3ccccc3n2Cc2ccc(F)cc2)CC1`, the Potency is 11.8 µM (active).

Turning to `Cc1nc(Nc2ncc(C(=O)Nc3c(C)cccc3Cl)s2)cc(N2CCN(CCO)CC2)n1`, the Potency is 16.6 µM (active).

As for `CC(C)Oc1ccc2c(=O)c(-c3ccccc3)coc2c1`, the “viability (% of DMSO control)” value is 114%.

On to `CC1(C)CCC(C)(C)c2cc(NC(=O)c3ccc(C(=O)O)cc3)ccc21`, for which the “viability (% of DMSO control)” value is 109%.

With `CCOC(=O)C1=C(O)C(=O)N(Cc2ccccc2)C1`, the “viability (% of DMSO control)” value was 135%.

Regarding `CCC1=C(C)CN(C(=O)NCCc2ccc(S(=O)(=O)NC(=O)NC3CCC(C)CC3)cc2)C1=O` (configuration not stated), the “viability (% of DMSO control)” value is 114%.

With `CC(C)[N+]1(C)[C@@H]2CC[C@H]1CC(OC(=O)C(CO)c1ccccc1)C2` (some centres not stated), the “viability (% of DMSO control)” value was 144%.

For the compound `O=C(NOCC1CC1)c1ccc(F)c(F)c1Nc1ccc(I)cc1Cl`, the Potency was 23.5 µM (active).

With `Cc1cc(=O)c2c(O)c3c(O)cc(=O)c4c3c3c(cc(O)c1c23)C(C)(C)C=4O`, the Potency is 26.4 µM (active).

`Oc1ccc(OCc2ccccc2)cc1`: the “viability (% of DMSO control)” value was 136%.

For the compound `CC(=O)O[C@H]1C(=O)[C@@]2(C)C([C@H](OC(=O)c3ccccc3)[C@]3(O)C[C@H](OC(=O)[C@H](O)[C@@H](NC(=O)c4ccccc4)c4ccccc4)C(C)=C1C3(C)C)[C@]1(OC(C)=O)CO[C@@H]1C[C@@H]2O` (some centres not stated), the “viability (% of DMSO control)” value is 107%.

Consider `CCCCN(CCCC)CCC(O)c1cc2c(Cl)cc(Cl)cc2c2cc(C(F)(F)F)ccc12` (configuration not stated), for which the “viability (% of DMSO control)” value was 128%.

With `O=c1c(O)c(-c2ccc(O)cc2O)oc2cc(O)cc(O)c12`, the “viability (% of DMSO control)” value is 128%.

Turning to `CN(C)CCc1c[nH]c2ccc(Cn3cncn3)cc12`, the “viability (% of DMSO control)” value was 121%.

Take `CN1C(C(=O)Nc2ccccn2)=C(O)c2sccc2S1(=O)=O`: the “viability (% of DMSO control)” value was 142%.

As to `C=CCc1cc(OC)c(O)c(C(=O)NCCO)c1`, the “viability (% of DMSO control)” value is 119%.

The next assay can be described thus: Quantitative High-Throughput drug screen in 47 multiple myeloma cell lines against the NCATS MIPE library collection: XG6_PLB cell viability assay (AID 1919865).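 For viability (% of control): 100% = DMSO-only wells and 0% = media-only wells.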 Note: nearly all actives have a fitted effect of over 40% in size. Particulars: XG6 myeloma viability, CellTiter-Glo ATP luminescence, 48 h; series mostly up to 45.8 µM; viability (% of control): at the top concentration. The gist of the method: as §1
As to `CC1(C)C(=O)N(CCN2CCC(C(=O)c3ccc(F)cc3)CC2)c2ccccc21`, the Potency was 4.69 µM (active).

On to `O=c1c(O)c(-c2cc(O)c(O)c(O)c2)oc2cc(O)cc(O)c12`, for which the “viability (% of control)” value is 130%.

Turning to `CC1(C)NC(=O)N(c2ccc([N+](=O)[O-])c(C(F)(F)F)c2)C1=O`, the “viability (% of control)” value is 112%.

In the case of `O=C1NC(=O)C(c2ccccc2[N+](=O)[O-])=C1Nc1ccc(O)c(Cl)c1`, the Potency was 6.62 µM (active).

Turning to `N=C(N)c1ccc2cc(OC(=O)c3ccc(N=C(N)N)cc3)ccc2c1`, the “viability (% of control)” value is 111%.

As to `CN(C)C(=O)COC(=O)Cc1ccc(OC(=O)c2ccc(N=C(N)N)cc2)cc1`, the Potency was 5.26 µM (active).

Turning to `CCN(CCO)CCCC(C)Nc1ccnc2cc(Cl)ccc12` (configuration not stated), the “viability (% of control)” value is 104%.

With `COc1cc(OC)c(C(=O)CCCN2CCCC2)c(OC)c1`, the “viability (% of control)” value was 105%.

Turning to `CN(c1nccc(=O)[nH]1)C1CCN(c2nc3ccccc3n2Cc2ccc(F)cc2)CC1`, the Potency was 18.7 µM (active).

`C[C@]12CCC(=O)C=C1CC[C@@H]1[C@H]2[C@@H](O)C[C@@]2(C)[C@H]1CC[C@]2(O)C(=O)CO`: the Potency was 18.7 µM (active).

Take `Cc1nc(Nc2ncc(C(=O)Nc3c(C)cccc3Cl)s2)cc(N2CCN(CCO)CC2)n1`: the Potency is 0.0332 µM (active).

`Clc1ccc(C(Cn2ccnc2)OCc2ccsc2Cl)c(Cl)c1` (configuration not stated): the Potency was 20.9 µM (active).

Take `CC(C)Oc1ccc2c(=O)c(-c3ccccc3)coc2c1`: the “viability (% of control)” value is 111%.

As for `CC1(C)CCC(C)(C)c2cc(NC(=O)c3ccc(C(=O)O)cc3)ccc21`, the Potency was 5.26 µM (active).

With `CCOC(=O)C1=C(O)C(=O)N(Cc2ccccc2)C1`, the “viability (% of control)” value is 115%.

Consider `CC(C)[N+]1(C)[C@@H]2CC[C@H]1CC(OC(=O)C(CO)c1ccccc1)C2` (some centres not stated), for which the “viability (% of control)” value is 75.6%.

In the case of `O=C(NOCC1CC1)c1ccc(F)c(F)c1Nc1ccc(I)cc1Cl`, the Potency was 6.62 µM (active).

For the compound `NC(=O)Cc1cccc(C(=O)c2ccccc2)c1N`, the “viability (% of control)” value was 116%.

Take `C[C@H](Cn1cnc2c(N)ncnc21)OCP(=O)(O)O`: the “viability (% of control)” value is 123%.

Take `Cc1cc(=O)c2c(O)c3c(O)cc(=O)c4c3c3c(cc(O)c1c23)C(C)(C)C=4O`: the Potency is 0.743 µM (active).

As for `O=C(NCCO[N+](=O)[O-])c1cccnc1`, the “viability (% of control)” value was 142%.

As for `CCCCN(CCCC)CCC(O)c1cc2c(Cl)cc(Cl)cc2c2cc(C(F)(F)F)ccc12` (configuration not stated), the Potency was 26.4 µM (active).

With `CCc1nc(N)nc(N)c1-c1ccc(Cl)cc1`, the “viability (% of control)” value was 85.1%.

On to `CCCCCCCCCCCCCCCCCCCCCCO`, for which the “viability (% of control)” value was 97.7%.

`C[C@@H](c1ncncc1F)[C@](O)(Cn1cncn1)c1ccc(F)cc1F`: the Potency was 5.26 µM (active).

In the case of `O=c1c(O)c(-c2ccc(O)cc2O)oc2cc(O)cc(O)c12`, the “viability (% of control)” value was 99.1%.

For the compound `CN1C(C(=O)Nc2ccccn2)=C(O)c2sccc2S1(=O)=O`, the “viability (% of control)” value was 108%.

On to `C=CCc1cc(OC)c(O)c(C(=O)NCCO)c1`, for which the “viability (% of control)” value was 118%.

Usually viability stands for a read-out of living cells in per cent, often relative to untreated cells.

These data come from PubChem BioAssay (NCATS).
